BL2 CD40 inh – inhibitors of CD40-induced NF-kB signaling, primary screen, BL2 cells, luciferase reporter, single point | CD40L-induced, 4 h | inhibition, % at 10 µM | 83,000 compounds, 0.94% hits | AID 1053188, 2014;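 active = mean inhibition of at least 50% with a set share of replicates also reaching that level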;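 also: 0% = neutral control wells and 100% = IKK inhibitor VII at 50 µM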
* = called active by the depositor; [ ] = dose if it differs, or a comment. Shown is part of a subset that was picked to be rich in hits.

SMILES	BL2 CD40 inh
COc1cccc(C#Cc2ccc([C@@H]3[C@@H](C#N)N(C(=O)c4ccccn4)[C@@H]3CO)cc2)c1	1[25 µM]
C[C@@H]1CN(C)C(=O)c2cc(NS(C)(=O)=O)ccc2O[C@@H]1CN(C)C	-4
COc1cccc(CC(=O)n2nc(N)c3cc4ccc(OC)cc4nc32)c1	4
CN(C)C(=O)c1cc(-c2ccccc2)no1	-48
O=C(C[C@H]1C[C@H]2c3cc(NC(=O)NC4CCCCC4)ccc3O[C@H]2[C@H](CO)O1)NCC1CC1	1
COc1ccc(S(=O)(=O)Nc2ccc3c(c2)C(=O)N([C@H](C)CO)C[C@@H](C)[C@H](CN(C)Cc2ccc(C(F)(F)F)cc2)OCCCC[C@H](C)O3)cc1	26[25 µM]
Cc1cc(C(=O)NCCCC(=O)O)c(C)o1	25
CC(C)OCCCNC(=O)CNC(=O)c1ccc(Cl)c(Cl)c1	27*
N#C[C@H]1[C@H](c2ccc(-c3cccc(F)c3)cc2)[C@H](CO)N1C(=O)NC1CCCC1	52*[25 µM]
COc1ccc(NC(=O)N(C)C[C@@H]2OCCCC[C@H](C)Oc3ccc(NC(=O)c4ccncc4)cc3C(=O)N([C@H](C)CO)C[C@H]2C)cc1	-21[25 µM]
Cc1ccc(-c2cc(C(=O)N3CCCC(C(F)(F)F)C3)c3ccccc3n2)o1 (stereo not drawn)	105*
CC(=O)N1C[C@@H]2C(c3ccc(Br)cc3)[C@H](C1)N2C(=O)NC(C)C (stereo partly drawn)	9
CN1C(=O)c2cc(NC(=O)C3CCCC3)ccc2OC[C@H]2O[C@@H](CC(=O)NCCc3ccncc3)CC[C@@H]21	8
CC(=NNC(=S)N1CCC1)c1ccccn1	97*
C[C@@H]1CN([C@@H](C)CO)C(=O)c2c(c3ccccc3n2C)-c2ccccc2CO[C@@H]1CN(C)C(=O)[C@H](C)c1ccccc1	2
O=C(NC(CO)C(=O)OCc1ccccc1)OCc1ccccc1 (stereo not drawn)	3
Oc1c(C(Nc2ccccn2)c2ccccn2)ccc2cccnc12 (stereo not drawn)	-6
C[C@@H]1CN([C@H](C)CO)C(=O)c2cc(NS(=O)(=O)c3cccs3)ccc2O[C@@H](C)CCCCO[C@@H]1CN(C)Cc1ccc(Cl)c(Cl)c1	42[25 µM]
C[C@@H]1CN([C@@H](C)CO)C(=O)c2ccccc2-c2ccccc2CO[C@@H]1CN(C)Cc1ccc(C(F)(F)F)cc1	3
COc1cccc(C(=O)Nc2ccc3c(c2)OC[C@@H](C)N(C(=O)C2CCCC2)C[C@@H](C)[C@H](OC)CN(C)C3=O)c1	-4
COc1ccc(S(=O)(=O)N(C)C[C@@H]2Oc3ccc(NC(=O)Nc4ccc(C(F)(F)F)cc4)cc3C(=O)N([C@H](C)CO)C[C@@H]2C)cc1	38[25 µM]
O=C(Nc1ccccc1F)N1CCCCN2[C@H](C1)[C@@H](c1ccc(/C=C/c3ccccc3)cc1)[C@@H]2CO	-2[25 µM]
O=C1C=CC(=O)c2c(O)c(N3CCN(CCOCCO)CC3)c(Br)c(O)c21	85*
Cc1ccc(-c2ccc3c(c2)O[C@@H](CN(C)Cc2cncnc2)[C@H](C)CN([C@@H](C)CO)S3(=O)=O)cc1	3[25 µM]
C[C@@H]1CN([C@@H](C)CO)C(=O)Cc2cc(NC(=O)Cc3cn(C)c4ccccc34)ccc2O[C@H]1CN(C)Cc1ccc(C(F)(F)F)cc1	66*[25 µM]
SMILES	BL2 CD40 inh
COc1ccc(C(=O)/C=C/Sc2nc3ccccc3o2)cc1	75*
CCOC(=O)C1CCN(c2ccc(-c3cccs3)nn2)CC1	57*
C[C@@H]1CN([C@@H](C)CO)C(=O)c2c(c3ccccc3n2C)-c2ccccc2CO[C@@H]1CN(C)Cc1cccc(C(F)(F)F)c1	62*[25 µM]
Cc1cc(C)c2c(N)c(C(=O)NN)sc2n1	-14
Cn1nc(-c2ccc(N3CCOCC3)c(NS(=O)(=O)c3ccccc3)c2)c2ccccc2c1=O	16
N#C[C@H]1[C@H](c2ccc(C#Cc3ccccc3F)cc2)[C@@H](CO)N1C(=O)C1CCCCC1	62*
COc1ccc2[nH]cc(C3N4CC5(C)CN3CC(C)(C4)C5=O)c2c1 (stereo not drawn)	8
C=C1C(=O)OC2C1CCC(C)C1C=CC(=O)C12C (stereo not drawn)	25
NS(=O)(=O)c1ccc(Sc2nc3ccccc3s2)c([N+](=O)[O-])c1	81*
O=C(C1CCOCC1)N1CC(=O)N2[C@H](CO)[C@@H](c3ccc(C#CCc4ccccc4)cc3)[C@@H]2C1	12[25 µM]
C[C@@H]1CN(C)C(=O)Cc2cc(N(C)C)ccc2O[C@@H]1CN(C)C	-5
N#C[C@H]1[C@@H](c2ccc(C#Cc3ccccc3F)cc2)[C@@H](CO)N1C(=O)C1CCCC1	15
C[C@@H]1CN([C@@H](C)CO)C(=O)c2c(c3ccccc3n2C)-c2ccccc2CO[C@H]1CN(C)Cc1cccc(C(F)(F)F)c1	78*[25 µM]
CSc1nsc(SC)c1C(=O)O	4
Cc1nn2c(NCc3cccnc3)c3c(nc2c1-c1ccccc1)CCC3	13
CC(C)Sc1nc2ccccc2c(=O)[nH]1	6
COC(=O)c1ccccc1NC(=O)COC(=O)/C=C/c1cccs1	10
CC(C)(C)[S@@](=O)N1Cc2cc(C(=O)NCC(F)(F)F)nc(-c3cccc(-c4cccc(F)c4)c3)c2[C@H]1CCO	-13[25 µM]
CC(C)NC(=O)N(C)C[C@H]1Oc2ccc(NC(=O)Cc3ccccc3)cc2CC(=O)N([C@H](C)CO)C[C@@H]1C	-1[25 µM]
C[C@@H]1CN([C@@H](C)CO)C(=O)c2c(c3ccccc3n2C)-c2ccccc2CO[C@H]1CN(C)S(=O)(=O)c1ccsc1	7
CN(C)Cc1cn(CC[C@@H]2CC[C@@H](NC(=O)Nc3ccccc3F)[C@H](CO)O2)nn1	11
COCCN(C(=O)CSc1nnc(C(F)(F)F)n1C)c1c(N)n(CC(C)C)c(=O)[nH]c1=O	-13
CC(C)NC(=O)N(C)C[C@@H]1OCc2ccccc2-c2ccccc2C(=O)N([C@H](C)CO)C[C@H]1C	-7
Cc1cccnc1NCc1ccc(O)c2ncccc12	59*
COc1ccccc1CN(C)C[C@H]1OCc2ccccc2-c2c(n(C)c3ccccc23)C(=O)N([C@H](C)CO)C[C@@H]1C	0[25 µM]
SMILES	BL2 CD40 inh
CC(=O)[C@@]1(O)CCC2C3CC[C@H]4C[C@@H](O)CC[C@]4(C)C3CC[C@@]21C (stereo partly drawn)	-4
COc1ccccc1C(=O)N1C[C@@H]2[C@H](c3ccccc31)[C@H](CO)N2C(=O)C1CCCC1	2
O=C(C1CCCC1)N1CC(=O)N2[C@@H](CO)[C@H](c3ccc(-c4cccnc4)cc3)[C@@H]2C1	4
O=C(CN1CCOCC1)N[C@H]1CC[C@H](CCn2cc(C3CCCC3)nn2)O[C@H]1CO	4
CO[C@H]1CN(C)C(=O)c2ccc(NC(=O)C3CCCC3)cc2OC[C@@H](C)N(CC2CC2)C[C@H]1C	-5
C[C@H](CO)N1C[C@H](C)[C@H](CN(C)CC2CCCCC2)Oc2ccc(NC(=O)Nc3ccc(C(F)(F)F)cc3)cc2C1=O	69*
Cc1ccccc1-c1ccc(C2[C@@H]3CN(S(=O)(=O)c4cn(C)cn4)C[C@H]2N3)cc1 (stereo partly drawn)	2
CO[C@@H]1CN(C)C(=O)c2ccc(NC(=O)C3CCCCC3)cc2OC[C@@H](C)N(C)C[C@@H]1C	-9
O=C(NC1Cc2ccccc2C1)[C@H]1N[C@H]2c3cccc(=O)n3C[C@H]2[C@@H]1CO	1[25 µM]
O=C(C1CCCC1)N1CC[C@@H]2[C@@H](CO)Nc3ccc(Br)cc3[C@@H]21	2
Cc1cc(O)c(C(C)C)cc1C1(c2cc(C(C)C)c(O)cc2C)OC(=O)c2ccccc21	39*
O=C(CN1CCOCC1)N1[C@@H](CO)[C@@H]2c3ccccc3NC[C@@H]21	1[25 µM]
N#C[C@@H]1[C@@H](c2ccc(C#Cc3ccccc3F)cc2)[C@H](CO)N1C(=O)c1cccnc1	-24[25 µM]
O=C(C[C@H]1CC[C@H]2[C@@H](COC[C@@H](O)CN2CCc2ccccc2)O1)NCCCN1CCOCC1	-11[25 µM]
COc1cccc(/C=N/NC(=O)CCn2nnc3ccccc32)c1	-14
CCCn1c(C)cc(C(=O)CN2C(=O)c3ccccc3S2(=O)=O)c1C	53*
N#C[C@H]1[C@H](c2ccccc2-c2ccccc2)[C@@H](CO)N1C(=O)NC1CCCC1	28[25 µM]
Cc1cc(N)c(C)c([N+](=O)[O-])c1C	7
CC(C)NC(=O)N(C)C[C@H]1OCc2cnnn2CCCC(=O)N([C@@H](C)CO)C[C@@H]1C	-3
O=C(c1cnccn1)N1CC(=O)N2[C@H](C1)[C@@H](c1ccc(C#CC3CC3)cc1)[C@@H]2CO	-13[25 µM]
